Only some compounds are listed: those with a hit (about 3% of all), similar ones and a draw of the others.
Nrf2 block: Nrf2 pathway inhibition; AID 504444; Potency, µM (titrated, usually from 46 µM), actives largely listed as inhibitors; 360,000 tested, 2.1% active; A549 ARE-Fluc reporter, luciferase luminescence, 18-24 h; note: nearly all actives have a fitted effect of over 60% in size
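Nrf2 activity is the BugLite luminescence, read 15 min after reagent at room temperature, following CellTiter-Fluor cytotoxicity readout (30 min, 37C). Compound titrations were applied for 18-24 h to 5000 A549 ARE_Fluc cells/well in 5% FBS OPTI-MEM.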
A549 tox: counter-screen for Nrf2 inhibitors: cytotoxicity in A549 cells; A549 ARE-Fluc cells, CellTiter-Fluor viability, 18-24 h; AID 504648; 390,000 tested, 0.16% active; Potency, µM (doses to about 46 µM), hits mostly inhibitors
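A549 ARE-Fluc cells in 5% FBS OPTI-MEM, 5000 cells/well, rested 2 h then exposed to compounds in concentration-response for 18-24 h at 37 °C. Viability by CellTiter-Fluor fluorescence (Ex 405/Em 525) after 30 min; luciferase luminescence (BugLite, 15 min, RT) read afterwards.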
TrxR1 inh: inhibitors of rat thioredoxin reductase 1 | O89049 | recombinant rTrxR1, NADPH fluorescence consumption, selenite substrate | Potency, µM (series often up to 114 µM), actives largely listed as inhibitors | 390,000 tested, 1% active; note: nearly all actives have a fitted effect of over 65% in size
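Rat TrxR1 (90 nM in the dispensed reagent) was pre-reduced with 400 uM NADPH for 5 min at room temperature, then incubated with compound for 15 min. After 400 uM selenite was added, NADPH fluorescence (Ex 340/Em 450 nm) was followed for 8 min.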
TrxR1 substrate: rat thioredoxin reductase 1 substrate activity | O89049 | purified TrxR1 substrate turnover, NADPH consumption readout | Potency, µM (top dose mostly 114 µM) | 390,000 tested, 0.01% active; note: nearly all actives have a fitted effect of over 50% in size
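Rat TrxR1, dispensed at 90 nM, was prereduced with 400 uM NADPH (final) for 5 min at ~22 deg C, then incubated with compound 15 min before 400 uM selenite. A first-read NADPH fluorescence drop versus no-compound background flagged substrates.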
GALK inhibitor: galactokinase (human) inhibition; P51570; Purified GALK, Kinase-Glo residual ATP luminescence; Potency, µM (highest dose often 57.5 µM), usual class: inhibitors; 270,000 tested, 0.007% active
Target sequence (P51570 whole entry, looked up): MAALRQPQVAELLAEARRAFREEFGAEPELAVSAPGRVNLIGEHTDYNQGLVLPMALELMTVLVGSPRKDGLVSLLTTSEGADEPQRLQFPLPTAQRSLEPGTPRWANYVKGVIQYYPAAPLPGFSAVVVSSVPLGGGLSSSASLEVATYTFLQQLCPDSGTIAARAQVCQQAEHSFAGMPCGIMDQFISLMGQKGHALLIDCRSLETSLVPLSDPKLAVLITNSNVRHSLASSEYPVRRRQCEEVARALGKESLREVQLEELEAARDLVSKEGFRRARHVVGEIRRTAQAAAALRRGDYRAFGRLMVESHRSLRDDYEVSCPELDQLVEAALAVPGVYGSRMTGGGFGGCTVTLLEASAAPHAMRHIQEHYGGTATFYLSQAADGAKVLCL
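The enzyme phosphorylates galactose (100 uM) using ATP (35 uM); inhibition is detected as higher residual ATP, quantified by bioluminescence after 1 h reaction at room temperature, pH 8.0.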
Nrf2 activator: activates Nrf2 signaling; AREc32 ARE-luciferase reporter (MCF7-derived line), luminescence, 24 h; Potency, µM (titrated, usually from 46.1 µM), actives largely listed as activators; 410,000 tested, 0.31% active; AID 624171; note: nearly all actives have a fitted effect of over 65% in size
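AREc32_Fluc, 1000 cells/well, OPTI-MEM + 5% FBS, o/n 37 deg C 5% CO2; 23 nL cpd by pin tool, 24 hr; Steady-Glo 30 min RT, luminescence.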
Numbers stand for hits; – = inactive; ? = inconclusive; · = no result given; ! = not confirmed by another sample; [ ] = dose if it differs, or a comment. Calls come from the whole dose curve; as a rule, active = well fitted curve in the direction sought with a large enough effect; inconclusive = small, poorly fitted or top-dose-only effect, or another doubt; inactive = no such curve, though single readings can be large; an effect the other way counts as inactive or inconclusive.

SMILES | Nrf2 block | A549 tox | TrxR1 inh | TrxR1 substrate | GALK inhibitor | Nrf2 activator
Cc1ccc(NC(=O)c2ncn(CC(=O)NCc3ccc4c(c3)OCO4)n2)cc1C | ? | – | – | – | · | –
CCN1C(=O)NC(=O)/C(=C\c2cn(CC(=O)O)c3ccccc23)C1=O | · | · | · | · | – | ·
CN(c1ccccc1)S(=O)(=O)c1cccc(C(=O)N2CCN(c3ccccn3)CC2)c1 | ? | – | – | – | – | –
CCCC(=O)NC(Oc1ccc(C(C)=O)cc1)C(Cl)(Cl)Cl (stereo unspecified) | – | – | 25µM | – | – | –
O=C(CSc1ccc(-c2ccco2)nn1)Nc1ccccc1 | – | – | 20µM | – | – | –
Fc1ccc([C@@H]2CCNC[C@H]2COc2ccc3c(c2)OCO3)cc1 | – | ? | – | – | – | –
Cc1ccccc1C(=O)NC(Oc1ccccc1)C(Cl)(Cl)Cl (stereo unspecified) | – | – | – | – | – | –
COc1cccc(N2CCN(c3c4c(nc5nncn35)CCC4)CC2)c1 | 16µM | – | – | – | · | –
Fc1ccc(C(OCCN2CCN(CCCc3ccccc3)CC2)c2ccc(F)cc2)cc1 | 23µM | ? | – | – | · | –
O=C(O)c1ccccc1-c1ccc(C=C2C(=O)N(c3ccccc3)C(=S)N(c3ccccc3)C2=O)o1 | ? | – | 8.9µM | – | – | –
CCN1C(=O)C(=Cc2cc(C)n(C3CC3)c2C)C(=O)N(CC)C1=S | – | – | ? | – | – | –
Cn1cnc([N+](=O)[O-])c1Sc1ccc([N+](=O)[O-])cc1 | 9.2µM | ? | ? | – | – | –
COC(=O)[C@H]1C[C@@H]1[C@H](NP(=O)(c1ccccc1)c1ccccc1)c1ccccc1 | – | – | – | – | · | –
COc1ccc(CCN)cc1OC | – | – | – | – | – | –
Cc1cccc(Oc2nc3c(C)cccn3c(=O)c2/C=C(\C#N)c2nc3ccccc3s2)c1 | – | – | – | – | · | –
CSc1nc(N)c(N=Nc2ccc([As](=O)(O)O)cc2)c(=O)[nH]1 | – | – | 4µM | – | – | –
C[C@H]1[C@H](OC(=O)CCC(=O)NCc2ccc(C(=O)O)cc2)O[C@@H]2O[C@@]3(C)CC[C@H]4[C@H](C)CC[C@@H]1C24OO3 | 21µM | 21µM | – | – | – | –
O=C(O)Cn1cc(/C=C2\C(=O)NC(=O)N(Cc3ccco3)C2=O)c2ccccc21 | – | – | 32µM | – | – | –
CCCNC(=O)N1[C@H]2CC[C@@H]1C(C(=O)OC)=C(c1ccc(-c3ccccc3)c(F)c1)C2 | 16µM | – | – | – | · | –
C=CCn1c(O)c(/C=C2/C=c3ccccc3=N2)c(=O)[nH]c1=S | – | – | 20µM | – | – | –
Cn1cccc1CN1CCN(C(=O)COc2ccccc2)CC1 | – | – | – | – | – | –
O=P1(Oc2ccccc2)CC=CC(COC(c2ccccc2)(c2ccccc2)c2ccccc2)O1 (stereo unspecified) | ? | ? | – | – | · | ·
COc1ccc(N=Nc2c(O)[nH]c(=S)[nH]c2=O)cc1 | – | – | – | – | – | –
CCC(=O)Nc1ccc(C(=O)NNC(=O)c2cc([N+](=O)[O-])cc([N+](=O)[O-])c2)cc1 | ? | – | – | – | – | –
Cc1cc(C(=O)N=Nc2c(O)n(C)c3ccccc23)c(C)o1 | ? | – | – | – | – | –
SMILES | Nrf2 block | A549 tox | TrxR1 inh | TrxR1 substrate | GALK inhibitor | Nrf2 activator
COC(=O)[C@@H]1C[C@H]1[C@@H](NP(=O)(c1ccccc1)c1ccccc1)c1ccccc1 | ? | – | 16µM | – | · | –
CCN(CC)C(=O)c1ccc2c(c1)C1C(Cl)C(Sc3ccccc3[N+](=O)[O-])CC1C(C(=O)O)N2 (stereo unspecified) | – | – | 50µM | – | – | –
CCN1C(=O)C(=Cc2ccc(C)s2)C(=O)N(CC)C1=S | ? | – | 14µM | – | · | –
CCN(CC)c1ccc(/C=C2/C(=O)NC(=O)N(CC3CCCO3)C2=O)cc1 (stereo unspecified) | – | – | ? | – | – | –
Cn1c(=O)oc(=O)c2ccccc21 | – | – | 56µM | – | · | –
Cn1nc(-c2ccc(OCC(=O)N3CCN(Cc4ccccc4)CC3)cc2)c2ccccc2c1=O | 18µM | ? | – | – | – | –
CC[N+](C)(C)c1cccc(O)c1 | – | – | ? | – | – | –
COC(=O)C1=C(c2ccc(-c3ccccc3)c(F)c2)C[C@@H]2CC[C@H]1N2C(=O)NCc1ccco1 | 15µM | – | – | – | · | –
NCC(=O)c1cccc([N+](=O)[O-])c1 | · | · | – | – | · | ·
O=C1NC(=O)N(c2ccccc2)C(=O)/C1=C\c1ccc([N+](=O)[O-])o1 | · | · | · | · | – | ·
Cc1ccc(C)c(N2CCN(C(=O)CCS(=O)(=O)c3ccc4c(c3)oc(=O)n4C)CC2)c1 | 21µM! | – | – | – | – | –
Cc1c2ccncc2c(C)c2c1[nH]c1ccccc12 | 7.3µM | ? | ? | – | – | –
Cc1ccc2c(c1Cl)NC(C(=O)O)C1CC(Sc3ccccc3[N+](=O)[O-])C(Cl)C21 (stereo unspecified) | – | – | ? | – | – | –
CNCCc1ccc(OC)c(OC)c1 | – | – | 20µM | – | – | –
O=C(CCN1CC2CCC(CC2)C1)c1cccs1 | – | – | 0.45µM | –[11.4 µM] | · | –
Cn1c(=O)oc2cc(S(=O)(=O)CCC(=O)N3CCN(c4ccccc4)CC3)ccc21 | ? | – | – | – | – | –
COc1ccc(Nc2cc(C)c3cc(NC(=O)c4ccccc4Cl)ccc3n2)cc1 | 26µM | – | – | – | · | –
CCOC(=O)c1ccc(N2C(=O)c3n[nH]c(-c4cccs4)c3C2c2ccc(OC)cc2OC)cc1 (stereo unspecified) | ? | – | – | – | · | –
COC(=O)C1=C(c2ccc(-c3ccccc3)c(F)c2)C[C@@H]2CC[C@H]1N2C(=O)NCCOc1ccccc1Cl | 16µM | – | – | – | · | –
CCCCCNc1c(C(=O)OCC)c(=O)[nH]c2ccccc12 | ? | – | – | – | – | –
NC(Cn1ccc(=O)[nH]c1=O)C(=O)O (stereo unspecified) | · | · | – | · | · | ·
CSc1ccc(CN2CCN(C(=O)COc3ccc(C)cc3)CC2)cc1 | 21µM! | – | – | – | – | –
O=C(CCN1CCN(c2ccccc2)CC1)c1ccc(Br)cc1 | – | – | 4µM | – | – | ?
CCCCCCCCCC[Si](C)(C)CCC(=O)N[C@@H](Cc1ccc(C)cc1)c1ccccc1 | · | · | – | – | · | ·
c1ccc2c(c1)[nH]c1cnccc12 | – | – | – | – | – | –
Cc1cc(SCC(=O)N/N=C/c2ccco2)nc2ccccc12 | – | – | – | – | – | ?
CCN(CC)c1ccc(/C=C2\C(=O)NC(=O)N(Cc3ccco3)C2=O)cc1 | – | – | 28µM | – | – | –
